These entries were drawn from the full list.
aSyn UTR act: Activators working through SNCA 5'UTR binding (MLPCN); alpha-synuclein 5'UTR reporter, activators screen; hit rate 7.1% among 300,000; AID 1814; activity score, % (tested at 7.5 µM), hits read low; in the data active = activity score below about -60%
Numbers stand for hits; - = inactive.

SMILES | aSyn UTR act
CCOc1ccc(C(=O)Nc2nnc(S(=O)(=O)N(C)Cc3ccco3)s2)cc1 | -138.7
O=C(Nc1nc(-c2cc3ccccc3o2)cs1)c1ccc(S(=O)(=O)N2CCCC2)cc1 | -68
O=C(N/N=C/c1ccc(-n2ccnc2)cc1)c1cccs1 | -78
O=C(c1ccc2ccccc2c1)N1CCN(Cc2ccccc2)CC1 | -85
Cn1cccc1/C=C1\Cc2ccccc2C1=O | -141.6
CC(=O)CSc1ncnc2c1oc1ccccc12 | -65
Cc1ccc(C(=O)Nc2ccnc(-c3cccnc3)n2)cc1 | -268.6
CC(=O)Nc1ccc2nc(NC(=O)COc3ccccc3)sc2c1 | -64
O=c1[nH]c(=O)n([C@H]2C[C@H](O)[C@@H](CO)O2)cc1C(F)(F)F | -
Cc1ccc(NC(=O)c2ccc3c(c2)OCCO3)cc1S(=O)(=O)Nc1cccc(Cl)c1 | -94.8
CCc1cccc2c(=O)c(C(=O)N3CCCCCC3)c[nH]c12 | -77.7
CN1CCC(C2(O)c3ccccc3CCc3ccccc32)CC1 | -61.9
CN1C(=O)C2(Oc3ccccc3C3CC(c4ccccc4)=NN32)c2ccccc21 (stereo not drawn) | -163.7
COc1ccccc1C(=O)Nc1sc2c(c1C(N)=O)CCCC2 | -83
CC(/C=N/NC(=O)c1cc(-c2ccncc2)nc2ccccc12)=C\c1ccco1 | -
CCCC(=O)c1ccc(N2CCCC2)c(F)c1 | -139
CCCCNC(=O)c1cc(-c2ccc(F)cc2)on1 | -592
OCCN=c1cc(-c2ccccc2)oc2ccc(Cl)cc12 | -199
O=C(OCc1ccccc1)c1cccc(-c2nnc(-c3ccccc3)o2)c1 | -68.7
CCN(CC)c1ccc(C=Nc2ccc(N(C)C)cc2)c(O)c1 | -83
COc1ccc(-c2ccc(-c3nnn(CC(=O)N4CCOCC4)n3)cc2)cc1 | -166
COc1cccc(Nc2nc(-c3sc(C)nc3C)cs2)c1 | -103
CCc1ccc(C(=O)N/N=C/c2cccc3ccccc23)nc1 | -125.5
Cc1ccc(NC(=O)COC(=O)c2cccc3c2C(=O)c2ccccc2C3=O)c(C)c1 | -
COC(=O)c1cc(-c2ccccc2)sc1N | -77.4
SMILES | aSyn UTR act
O=C1CC(c2ccccc2)=NN1c1nc(-c2ccccc2)cs1 | -150
Clc1ccc(-c2csc(N3CCC(c4ccccc4)C3)n2)cc1 (stereo not drawn) | -226
COC(=O)c1c(NC(=O)c2cccs2)sc2c1CCC(C)C2 (stereo not drawn) | -113
COc1ccccc1NS(=O)(=O)c1cccc(-n2c(O)c(C=Nc3ccccc3C(=O)O)c3ccccc3c2=O)c1 | -66
C/C(=C\C(=S)Nc1ccccc1)Nc1cccc2ccccc12 | -104
N/C(=N/OC(=O)c1ccc(Cl)cc1)c1ncc([N+](=O)[O-])s1 | -78
O=c1c(/C=C(\O)c2ccccc2)nc2ccccc2n1-c1ccccc1 | -127.0
Cc1occc1-c1nc(-c2ccncc2)no1 | -77
Cc1ccc(-c2cc(N)n(-c3ccccc3)n2)cc1 | -115
COc1cccc(C2N=C(c3ccccc3C)NO2)c1OC (stereo not drawn) | -80
CSc1cccc(NC(=O)c2ccccn2)c1 | -103
O=C(/C=C/c1ccccc1)Nc1ccc(N2CCCCC2)cc1 | -196.4
COc1cc(C#CC#CCN2CCCCC2)ccc1O | -81
CC1CC(C)CN(Cc2nc(N)nc(Nc3ccc4ccccc4c3)n2)C1 (stereo not drawn) | -115
Cc1ccc(OCCCn2c(CO)nc3ccccc32)cc1 | -62
CCOC(=O)c1c(C)[nH]c(C(=O)CSc2ccc(Cl)cc2)c1C | -130
FC(F)(F)c1ccc2c(c1)nc1n2CCCC1 | -65
COc1ccc(-c2nnc(SCc3ccccc3)n2N)cc1 | -142
NNC(=O)c1cccc(COc2cccc(Br)c2)c1 | -86
CC1(C)NC(=O)N(CCCOc2ccc3c(c2)CCC3)C1=O | -76.7
O=C(/C=C/c1ccccc1[N+](=O)[O-])Nc1cccnc1 | -123
COc1ccc(C/C(C)=N/NC(=S)Nc2ccccc2)cc1 | -124
Cc1cc(C)nc(NC(=O)/C=C/c2ccccc2Cl)c1 | -185
O=C(NCCc1ccccc1)c1ccc(Cl)cc1[N+](=O)[O-] | -166.8
O=S(=O)(/N=C(/Nc1ccccn1)c1ccc(Cl)cc1)c1ccc(Cl)cc1 | -91
SMILES | aSyn UTR act
O=C(Nc1cc(-c2ccccc2)[nH]n1)c1ccccc1F | -207.2
COc1ccc(CC(=O)Nc2ccc(-c3ccc4nnc(C)n4n3)cc2)cc1OC | -75
Cc1cc(C(=O)CSc2ccc(F)cc2)cc(C)c1O | -108.8
COc1ccc(OCC(=O)Nc2ccc(OC)c(S(=O)(=O)N3CCCCC3)c2)cc1 | -96
COc1ccc(C(=O)NCCCc2ccccc2)cc1 | -149.1
Fc1ccc(COc2ccc(C(=S)N3CCCC3)cc2)cc1 | -77
CCn1c(C)nc2cc(C(=O)OC(C(F)(F)C(F)F)C(F)(F)C(F)F)ccc21 | -73
CCN1/C(=C/C=C/c2oc3ccc4ccccc4c3[n+]2CC)Oc2ccc3ccccc3c21 | -
CC(=O)c1sc(NC(=O)c2ccccc2)nc1-c1ccccc1 | -139.0
O=C(Nc1cccnc1)c1ccc(-c2ccccc2)cc1 | -163
CCn1nc(C)c(C(=O)Nc2cc(Oc3cc(C)cc(C)c3)cc([N+](=O)[O-])c2)c1C | -
CN(C)/C=C/C(=O)c1cnc(-c2ccccc2)s1 | -116
O=C1C(c2cc(=O)c3ccccc3[nH]2)=C(O)c2ccccc21 | -118.0
CC(C)(C)c1ccc(-c2noc(CCC(N)=O)n2)cc1 | -
O=C(CCCc1ccccc1)Nc1cccnc1 | -82
CCN(CC)c1ccc(Nc2cc3n(c(=O)n2)CCc2cc(OC)c(OC)cc2-3)cc1 | -
CCN(CC)c1ccc(C(=O)Nn2cnc3ccccc3c2=O)cc1 | -92.4
CCC(C)c1ccc(Nc2ncccc2C#N)cc1 (stereo not drawn) | -176
C=CCN(c1ccc(C(=O)NCCc2ccccc2)cc1)S(C)(=O)=O | -109
N/C(COc1ncn(-c2ccccc2)n1)=N\S(=O)(=O)c1ccccc1 | -
N#Cc1cnc(Nc2nc3ccccc3o2)nc1-c1ccccc1 | -72.0
O=C(/C=C/c1cccs1)Nc1nccs1 | -97
CN(C)S(=O)(=O)c1cccc(NC(=O)/C=C/c2ccccc2[N+](=O)[O-])c1 | -65
O=[N+]([O-])c1nn(-c2ccc3c(c2)OCCO3)n(O)c1=NCc1ccccc1Cl | -95
COc1ccccc1Oc1ccc(NC(=O)c2ccccc2)cc1 | -91
SMILES | aSyn UTR act
Oc1c(Br)cc(Br)cc1/C=N/Nc1ccc(Cl)nn1 | -
c1coc(CSc2ncnc3c2oc2ccccc23)c1 | -91
CC(=O)c1ccc(N2CCN(C(=O)c3ccc(Cn4c(=S)[nH]c5ccc(N6CCOCC6)cc5c4=O)cc3)CC2)cc1 | -71.7
O=[N+]([O-])c1ccc(-c2csc(N3CCCCCC3)n2)cc1 | -78
COc1ccc2c(C)cc(SCC(=O)Nc3nsc(-c4ccc(C)cc4)n3)nc2c1 | -82
COc1cccc2[nH]c(=O)c(-c3ccccc3)cc12 | -136
CCOc1ncccc1C(=O)Nc1ccc2nc(C)sc2c1 | -74.6
COc1ccc2cc(C(N)=O)c(=Nc3ccccc3)oc2c1 | -89.7
COc1ccc(-n2cnc3cc(NCc4cccs4)ccc32)cc1 | -69.4
N#C/C(=C/c1ccc(OCc2ccccc2)cc1)C(=O)NC1CCCCC1 | -121
Fc1ccccc1CSc1nc2ncc(Br)cc2[nH]1 | -126.8
COc1ccc(C2CC(c3ccccc3OC(=O)/C=C/c3ccccc3)=NN2C(C)=O)cc1 (stereo not drawn) | -69
C=CCNc1nc(-c2ccc(OC)cc2OC)cs1 | -320.6
C/C(=N\Nc1nc2c(s1)CCCC2)c1ccccc1 | -178.1
COc1ccc(-c2nc(SC)n(C(=O)c3ccco3)n2)cc1 | -129.9
COc1ccc(/C(C)=N/NC(=O)OC(C)(C)C)cc1[N+](=O)[O-] | -68
CC(=O)Nc1nnc(COc2ccc(Cl)cc2)s1 | -109
Cc1ccc(-c2cc(C(=O)NCCCN3CCCC3)c3ccccc3n2)cc1C | -63.0
